Laboratory results published in ChEMBL document CHEMBL1961873, “Compounds: GSK PKIS; Assays: Nanosyn kinase panel” (2012).

Tests used:
[1] = target: T1, Ephrin type-B receptor 2 (Homo sapiens) (UniProt P29323); settings: at 1 µM
T1 sequence (whole entry): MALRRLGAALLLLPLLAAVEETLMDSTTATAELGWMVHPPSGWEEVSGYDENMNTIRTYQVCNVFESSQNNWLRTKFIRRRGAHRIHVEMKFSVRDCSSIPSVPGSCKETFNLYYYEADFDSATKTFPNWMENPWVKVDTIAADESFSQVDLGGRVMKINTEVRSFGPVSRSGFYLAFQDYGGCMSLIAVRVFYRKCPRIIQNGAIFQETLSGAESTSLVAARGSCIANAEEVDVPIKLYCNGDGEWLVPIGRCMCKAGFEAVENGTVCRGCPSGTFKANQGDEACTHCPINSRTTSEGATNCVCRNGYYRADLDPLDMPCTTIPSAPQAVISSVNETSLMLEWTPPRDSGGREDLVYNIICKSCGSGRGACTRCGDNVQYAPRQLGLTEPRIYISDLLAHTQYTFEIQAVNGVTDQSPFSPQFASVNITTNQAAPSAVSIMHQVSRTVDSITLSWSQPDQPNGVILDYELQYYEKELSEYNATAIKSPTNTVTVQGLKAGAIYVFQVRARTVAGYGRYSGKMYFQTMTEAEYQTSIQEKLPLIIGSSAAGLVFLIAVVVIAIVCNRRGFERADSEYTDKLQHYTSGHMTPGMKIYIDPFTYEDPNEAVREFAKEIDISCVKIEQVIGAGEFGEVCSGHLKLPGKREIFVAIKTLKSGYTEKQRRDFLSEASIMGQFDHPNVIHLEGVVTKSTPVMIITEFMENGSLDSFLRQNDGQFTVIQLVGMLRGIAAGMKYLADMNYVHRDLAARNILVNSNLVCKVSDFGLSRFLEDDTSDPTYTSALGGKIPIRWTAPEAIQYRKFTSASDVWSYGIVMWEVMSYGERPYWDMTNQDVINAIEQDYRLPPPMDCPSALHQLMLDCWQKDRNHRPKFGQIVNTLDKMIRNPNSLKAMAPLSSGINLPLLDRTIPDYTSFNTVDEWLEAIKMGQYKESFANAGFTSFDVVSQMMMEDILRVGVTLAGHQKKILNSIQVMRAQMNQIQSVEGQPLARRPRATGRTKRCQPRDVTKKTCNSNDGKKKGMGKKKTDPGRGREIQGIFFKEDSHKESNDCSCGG

[2] = target: T2, Ephrin type-B receptor 3 (Homo sapiens) (UniProt P54753); settings: at 0.1 µM
T2 sequence (whole entry): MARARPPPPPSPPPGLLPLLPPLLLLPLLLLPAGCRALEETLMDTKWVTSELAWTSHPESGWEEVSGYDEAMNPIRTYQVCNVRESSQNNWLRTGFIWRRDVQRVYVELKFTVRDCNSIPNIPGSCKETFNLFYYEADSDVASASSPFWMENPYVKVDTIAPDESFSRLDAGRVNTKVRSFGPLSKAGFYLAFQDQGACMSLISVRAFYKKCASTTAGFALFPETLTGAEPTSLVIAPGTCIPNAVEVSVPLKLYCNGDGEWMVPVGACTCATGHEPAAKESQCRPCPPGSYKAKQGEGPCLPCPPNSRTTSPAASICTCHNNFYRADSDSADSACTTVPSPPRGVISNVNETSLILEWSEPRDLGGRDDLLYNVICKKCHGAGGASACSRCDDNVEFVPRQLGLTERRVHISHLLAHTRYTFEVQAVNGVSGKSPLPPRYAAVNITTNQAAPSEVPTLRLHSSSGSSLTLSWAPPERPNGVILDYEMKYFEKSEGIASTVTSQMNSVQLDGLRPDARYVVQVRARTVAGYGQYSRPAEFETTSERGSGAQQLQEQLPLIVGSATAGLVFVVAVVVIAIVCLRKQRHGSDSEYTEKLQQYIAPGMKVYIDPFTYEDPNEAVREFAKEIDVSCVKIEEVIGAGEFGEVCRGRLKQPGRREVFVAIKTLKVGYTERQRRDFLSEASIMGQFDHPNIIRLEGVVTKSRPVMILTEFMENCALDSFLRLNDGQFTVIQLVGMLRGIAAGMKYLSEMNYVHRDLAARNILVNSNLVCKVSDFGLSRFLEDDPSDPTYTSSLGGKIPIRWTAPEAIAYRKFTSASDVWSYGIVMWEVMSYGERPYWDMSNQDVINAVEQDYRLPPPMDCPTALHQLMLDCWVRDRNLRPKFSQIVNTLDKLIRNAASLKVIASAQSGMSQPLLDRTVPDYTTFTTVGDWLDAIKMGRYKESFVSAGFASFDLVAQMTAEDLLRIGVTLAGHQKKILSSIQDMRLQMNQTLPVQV

[3] = target: T2, Ephrin type-B receptor 3 (Homo sapiens); settings: at 1 µM
[4] = target: T3, Ephrin type-B receptor 4 (Homo sapiens) (UniProt P54760); settings: at 0.1 µM
T3 sequence (whole entry): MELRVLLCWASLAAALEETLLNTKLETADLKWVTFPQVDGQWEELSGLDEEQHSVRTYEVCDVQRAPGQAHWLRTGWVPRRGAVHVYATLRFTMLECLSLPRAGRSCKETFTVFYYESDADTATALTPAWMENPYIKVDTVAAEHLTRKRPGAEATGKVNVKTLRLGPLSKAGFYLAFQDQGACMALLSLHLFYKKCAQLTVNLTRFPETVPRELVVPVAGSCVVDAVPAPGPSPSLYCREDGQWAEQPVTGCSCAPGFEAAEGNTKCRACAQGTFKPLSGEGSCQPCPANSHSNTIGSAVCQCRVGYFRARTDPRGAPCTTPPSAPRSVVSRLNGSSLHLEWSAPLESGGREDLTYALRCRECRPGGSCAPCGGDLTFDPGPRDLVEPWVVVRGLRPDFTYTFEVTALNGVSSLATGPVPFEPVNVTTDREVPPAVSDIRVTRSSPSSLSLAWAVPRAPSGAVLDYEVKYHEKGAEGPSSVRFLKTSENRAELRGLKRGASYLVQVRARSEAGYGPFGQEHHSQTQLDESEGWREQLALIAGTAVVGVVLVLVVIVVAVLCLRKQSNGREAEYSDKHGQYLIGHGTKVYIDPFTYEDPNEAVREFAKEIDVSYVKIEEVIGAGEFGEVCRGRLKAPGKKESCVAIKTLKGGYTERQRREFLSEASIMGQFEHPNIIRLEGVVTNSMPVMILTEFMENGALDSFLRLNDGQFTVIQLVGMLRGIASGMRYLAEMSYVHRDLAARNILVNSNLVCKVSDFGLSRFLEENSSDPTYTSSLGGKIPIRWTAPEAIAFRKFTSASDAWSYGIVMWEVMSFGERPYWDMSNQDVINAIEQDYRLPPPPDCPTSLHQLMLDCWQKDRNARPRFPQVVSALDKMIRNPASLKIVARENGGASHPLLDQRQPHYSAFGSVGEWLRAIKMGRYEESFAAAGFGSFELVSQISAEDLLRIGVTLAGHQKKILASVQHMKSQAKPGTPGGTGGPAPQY

[5] = target: T3, Ephrin type-B receptor 4 (Homo sapiens); settings: at 1 µM
[6] = target: Receptor tyrosine-protein kinase erbB-2 (Homo sapiens) (UniProt P04626); settings: at 0.1 µM
[7] = target: Receptor tyrosine-protein kinase erbB-2 (Homo sapiens) (UniProt P04626); settings: at 1 µM
[8] = target: Receptor tyrosine-protein kinase erbB-4 (Homo sapiens) (UniProt Q15303); settings: at 0.1 µM
[9] = target: Receptor tyrosine-protein kinase erbB-4 (Homo sapiens) (UniProt Q15303); settings: at 1 µM
[10] = target: Tyrosine-protein kinase Fer (Homo sapiens) (UniProt P16591); settings: at 0.1 µM;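 also: reported figures are averaged percent inhibition of FER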
Sequence of Tyrosine-protein kinase Fer (Homo sapiens) (P16591 whole entry, looked up): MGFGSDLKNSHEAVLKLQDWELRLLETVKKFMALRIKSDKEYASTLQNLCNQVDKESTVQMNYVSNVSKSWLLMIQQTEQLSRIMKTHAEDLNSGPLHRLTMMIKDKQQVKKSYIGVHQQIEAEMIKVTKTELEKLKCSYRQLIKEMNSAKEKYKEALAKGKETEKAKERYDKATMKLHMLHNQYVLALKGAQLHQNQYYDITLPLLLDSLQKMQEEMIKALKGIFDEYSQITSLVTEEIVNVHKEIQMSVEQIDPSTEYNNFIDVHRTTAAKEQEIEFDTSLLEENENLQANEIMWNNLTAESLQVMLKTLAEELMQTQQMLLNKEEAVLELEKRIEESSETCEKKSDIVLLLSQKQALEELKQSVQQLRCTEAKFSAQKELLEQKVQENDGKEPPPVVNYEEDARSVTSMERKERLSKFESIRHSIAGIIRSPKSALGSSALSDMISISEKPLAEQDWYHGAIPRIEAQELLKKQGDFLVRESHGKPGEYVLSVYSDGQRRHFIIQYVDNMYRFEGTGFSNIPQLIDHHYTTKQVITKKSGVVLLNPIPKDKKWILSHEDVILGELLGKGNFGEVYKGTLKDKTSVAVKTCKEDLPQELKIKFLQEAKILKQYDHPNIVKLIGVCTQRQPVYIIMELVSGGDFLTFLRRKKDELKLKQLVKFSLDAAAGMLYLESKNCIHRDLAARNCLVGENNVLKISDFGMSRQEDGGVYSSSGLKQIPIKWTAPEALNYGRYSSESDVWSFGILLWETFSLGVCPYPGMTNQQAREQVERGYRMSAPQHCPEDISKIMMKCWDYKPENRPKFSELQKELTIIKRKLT

Sequence of Receptor tyrosine-protein kinase erbB-4 (Homo sapiens) (Q15303 whole entry): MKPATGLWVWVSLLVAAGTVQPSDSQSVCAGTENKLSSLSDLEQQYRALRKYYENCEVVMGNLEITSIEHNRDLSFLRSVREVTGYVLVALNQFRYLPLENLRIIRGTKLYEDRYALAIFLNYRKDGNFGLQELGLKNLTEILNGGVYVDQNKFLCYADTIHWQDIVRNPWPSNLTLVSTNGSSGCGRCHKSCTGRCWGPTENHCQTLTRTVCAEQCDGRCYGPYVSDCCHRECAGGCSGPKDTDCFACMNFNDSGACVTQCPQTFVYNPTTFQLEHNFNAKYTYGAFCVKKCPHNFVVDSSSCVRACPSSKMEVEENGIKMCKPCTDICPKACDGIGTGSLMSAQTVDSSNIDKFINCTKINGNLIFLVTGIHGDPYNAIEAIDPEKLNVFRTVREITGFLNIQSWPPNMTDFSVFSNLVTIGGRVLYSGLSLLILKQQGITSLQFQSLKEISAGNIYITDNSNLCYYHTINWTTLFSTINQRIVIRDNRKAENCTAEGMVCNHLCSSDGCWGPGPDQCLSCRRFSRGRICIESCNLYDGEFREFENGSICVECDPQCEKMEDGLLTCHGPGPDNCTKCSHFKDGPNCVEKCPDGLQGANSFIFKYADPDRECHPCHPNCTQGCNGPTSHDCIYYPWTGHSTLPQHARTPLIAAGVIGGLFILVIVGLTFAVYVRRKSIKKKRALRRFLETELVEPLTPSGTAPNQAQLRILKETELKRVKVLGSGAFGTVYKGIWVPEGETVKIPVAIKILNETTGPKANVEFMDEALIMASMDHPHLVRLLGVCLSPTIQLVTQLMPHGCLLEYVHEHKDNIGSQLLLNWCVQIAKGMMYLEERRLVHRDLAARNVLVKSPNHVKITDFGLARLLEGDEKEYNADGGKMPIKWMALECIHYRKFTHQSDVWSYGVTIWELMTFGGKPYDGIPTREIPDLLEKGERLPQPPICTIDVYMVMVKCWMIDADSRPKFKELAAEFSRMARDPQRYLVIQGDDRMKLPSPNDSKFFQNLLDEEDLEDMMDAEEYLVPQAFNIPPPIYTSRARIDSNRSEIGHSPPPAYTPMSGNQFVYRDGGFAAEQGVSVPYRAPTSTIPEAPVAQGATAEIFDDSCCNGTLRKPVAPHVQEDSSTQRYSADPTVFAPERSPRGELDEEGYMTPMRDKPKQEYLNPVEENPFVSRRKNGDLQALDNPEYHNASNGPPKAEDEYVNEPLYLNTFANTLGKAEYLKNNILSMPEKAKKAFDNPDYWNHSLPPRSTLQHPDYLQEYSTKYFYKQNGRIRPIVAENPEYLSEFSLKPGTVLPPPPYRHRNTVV
Sequence of Receptor tyrosine-protein kinase erbB-2 (Homo sapiens) (P04626 whole entry): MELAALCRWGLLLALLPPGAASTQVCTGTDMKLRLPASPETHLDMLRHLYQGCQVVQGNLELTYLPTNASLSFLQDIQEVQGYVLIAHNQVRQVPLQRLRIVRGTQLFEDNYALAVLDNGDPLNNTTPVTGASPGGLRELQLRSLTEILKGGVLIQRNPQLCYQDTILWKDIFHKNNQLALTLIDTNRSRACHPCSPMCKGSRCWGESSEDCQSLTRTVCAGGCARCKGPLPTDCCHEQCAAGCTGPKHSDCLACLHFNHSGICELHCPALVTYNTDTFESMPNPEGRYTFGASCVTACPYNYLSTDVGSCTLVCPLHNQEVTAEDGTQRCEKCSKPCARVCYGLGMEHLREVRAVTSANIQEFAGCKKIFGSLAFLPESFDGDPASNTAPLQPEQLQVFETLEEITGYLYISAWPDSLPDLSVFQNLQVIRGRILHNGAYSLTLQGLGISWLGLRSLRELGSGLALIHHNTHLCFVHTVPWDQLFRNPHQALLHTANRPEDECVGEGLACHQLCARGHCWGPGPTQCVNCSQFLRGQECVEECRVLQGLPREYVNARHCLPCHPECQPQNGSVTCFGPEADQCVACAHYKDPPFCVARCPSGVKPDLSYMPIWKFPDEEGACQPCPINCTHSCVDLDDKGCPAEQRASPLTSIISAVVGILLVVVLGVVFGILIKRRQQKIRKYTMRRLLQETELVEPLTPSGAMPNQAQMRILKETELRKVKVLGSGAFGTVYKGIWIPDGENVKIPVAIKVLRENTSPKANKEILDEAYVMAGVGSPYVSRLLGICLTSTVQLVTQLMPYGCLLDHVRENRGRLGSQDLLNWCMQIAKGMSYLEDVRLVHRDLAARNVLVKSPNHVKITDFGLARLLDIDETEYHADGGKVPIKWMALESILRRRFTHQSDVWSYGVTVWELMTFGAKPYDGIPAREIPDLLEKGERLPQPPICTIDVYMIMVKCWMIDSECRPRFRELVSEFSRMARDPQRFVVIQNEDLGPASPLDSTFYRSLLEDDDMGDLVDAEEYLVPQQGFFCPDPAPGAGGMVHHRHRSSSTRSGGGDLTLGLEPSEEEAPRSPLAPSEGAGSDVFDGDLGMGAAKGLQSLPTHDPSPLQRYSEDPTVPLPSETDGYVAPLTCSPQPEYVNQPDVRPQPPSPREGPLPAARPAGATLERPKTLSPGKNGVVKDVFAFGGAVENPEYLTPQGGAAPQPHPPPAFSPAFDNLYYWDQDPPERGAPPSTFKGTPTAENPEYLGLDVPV

| Structure (SMILES) | inhibition [1] | inhibition [2] | inhibition [3] | inhibition [4] | inhibition [5] | inhibition [6] | inhibition [7] | inhibition [8] | inhibition [9] | inhibition [10] |
| --- | --- | --- | --- | --- | --- | --- | --- | --- | --- | --- |
| COc1cc(Nc2ncc3c(C)nc(-c4cccc(Oc5ccccc5)c4)n3n2)cc(OC)c1OC | 8.52% | 4.24% | 1.21% | 2.59% | 2.97% | 1.99% | -3.48% | 7.04% | 8.43% | 3.91% |
| c1ccc(Oc2ccc(Nc3ncc(-c4ccccc4)o3)cc2)cc1 | 9.65% | 2.67% | 0.66% | 2.42% | 0.76% | -0.01% | 1.41% | 4.29% | 5.09% | 2.19% |
| Fc1ccc(-c2c(-c3ccncc3)nc3n2CCS3)cc1 | 6.7% | 1.23% | 1.23% | -4.56% | -2.17% | 1.03% | 0.17% | 2.91% | 4.97% | 0.77% |
| c1ccc(-c2n[nH]cc2-c2ccnc(-c3ccc(OCCN4CCOCC4)cc3)c2)nc1 | 5.59% | -5.09% | -7.2% | -1.67% | 0.63% | -3.69% | -4.37% | 3.65% | 2.65% | 7.06% |
| NC(=O)Cc1ccccc1Oc1nccc(-c2c(-c3ccc(F)cc3)ncn2C2CCNCC2)n1 | 6.53% | 3.13% | 4.05% | 0.65% | 2.09% | 2.21% | -1.85% | 12.1% | 17.1% | 6.39% |
| O=C(Nc1n[nH]c2nc(-c3ccco3)ccc12)C1CC1 | 12.7% | 3.53% | 2.4% | 0.45% | 4.02% | 0.39% | 0.71% | 2.93% | 2% | 0.52% |
| COc1cc2ncn(-c3cc(OCCc4ccccc4)c(C(N)=O)s3)c2cc1OC | 6.52% | 2.67% | 2.11% | 2.03% | 2.56% | 2.58% | 2.47% | 13.8% | 13.1% | 4.91% |
| COc1cc2ncn(-c3cc(OCc4cccs4)c(C(N)=O)s3)c2cc1OC | 20.8% | -3.17% | -3.49% | -2.89% | -2.46% | 5.9% | 12.5% | 1.73% | 6.6% | 5.05% |
| Fc1ccc(-c2ncn(C3CCNCC3)c2-c2ccnc(Oc3ccc4c(c3)OCO4)n2)cc1 | 16.5% | 5.97% | 3.71% | 1.53% | 3.9% | -0.35% | 12% | 10.6% | 19.3% | 6.11% |
| O=C(Nc1n[nH]c2cc(-c3ccccc3)ccc12)C1CC1 | 17.1% | 2.9% | 2.89% | 2.92% | 4.63% | 4.46% | 1.33% | 13.8% | 15.8% | 6.13% |
| O=C(Nc1n[nH]c2nc(-c3ccc(O)cc3)c(Br)cc12)C1CC1 | 37.8% | 9.61% | 5.92% | 7.91% | 28.8% | 2.58% | 4.82% | 14.9% | 22% | 3.43% |
| CCc1nccc2c1nc(-c1nonc1N)n2CC | -7.41% | 2.73% | -3.8% | 1.19% | 1.5% | -0.18% | -3.91% | 8.55% | 9.58% | 5.29% |
| NC(=O)c1ccc(Oc2nccc(-c3c(-c4ccc(F)cc4)ncn3C3CCNCC3)n2)cc1 | 4.72% | 4.03% | 3.75% | 3.7% | 3.09% | 3.73% | 3.35% | 5.71% | 8.73% | 7.08% |
| C[C@@H](Oc1cc(-n2cnc3ccc(OCC4CCN(C)CC4)cc32)sc1C(N)=O)c1ccccc1Cl | 8.25% | 2.8% | 6.12% | 5.24% | 3.86% | 41.4% | 4.61% | 9.63% | 13.1% | 1.28% |
| Fc1ccc(-c2ncn(C3CCNCC3)c2-c2ccnc(Oc3ccc(F)c(F)c3)n2)cc1 | 8.76% | -0.46% | 1.58% | -4.11% | 0.57% | 3.82% | 3.63% | 1.82% | 5.03% | 1.43% |
| Fc1ccc(-c2nc3n(c2-c2ccncc2)CCS3)cc1 | 7.66% | 2.13% | -1.28% | -0.26% | -2.49% | 4.16% | 1.23% | 9.02% | 10% | 2.18% |
| COc1ccc2cc(-c3c(-c4ccncc4)nc(-c4ccc(S(C)(=O)=O)cc4C)n3C)ccc2c1 | 12.5% | 7.13% | 10.9% | 4.32% | 14.2% | 5.67% | 8.01% | 15% | 44.4% | 3.19% |
